# From PubChem BioAssay (NCATS)
# Results filed as inconclusive are left out. A call without a number means that no potency is given here. The source made the active and inactive calls. Calls follow the shape of the dose curve; as a rule, active = well fitted curve in the direction sought with a large enough effect; inconclusive = small, poorly fitted or top-dose-only effect, or another doubt; inactive = no such curve, though single readings can be large; an effect the other way counts as inactive or inconclusive.
# Key:
# [1] = molecular target: Aldehyde dehydrogenase, mitochondrial (Homo sapiens) (UniProt P05091); experiment: qHTS for Inhibitors of the Aldehyde Dehydrogenase Family (ALDH2) Primary screen (AID 2061308); also: nearly all actives have a fitted effect of over 55% in size
# [2] = molecular target: Aldehyde dehydrogenase 1A1 (Homo sapiens) (UniProt P00352); experiment: qHTS for Inhibitors of the Aldehyde Dehydrogenase Family (ALDH1A1) Confirmatory screens (AID 2061316); also: nearly all actives have a fitted effect of over 65% in size; also: potency is read from the fitted curve at half-maximal effect
# [3] = molecular target: Retinaldehyde dehydrogenase 3 (Homo sapiens) (UniProt P47895); experiment: qHTS for Inhibitors of the Aldehyde Dehydrogenase Family (ALDH1A3) Confirmatory screens (AID 2061311); also: nearly all actives have a fitted effect of over 60% in size
# [4] = molecular target: Retinaldehyde dehydrogenase 3 (Homo sapiens) (UniProt P47895); experiment: qHTS for Inhibitors of the Aldehyde Dehydrogenase Family (ALDH1A3) Primary screen (AID 2061315)
# [5] = BET inhibitor-based combinations targeting novel dependencies in MECOM-rearranged (r) AML: UCSD-AML1 cell line (AID 2202235); also: nearly all actives have a fitted effect of over 40% in size; also: potency is read from the fitted curve at half-maximal effect
# How it was run: (§1)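 First, 500 cells per well were seeded; next, drugs were pinned as 11-point doses; then plates sat 48 hr in the incubator; finally CellTiter-Glo was added and luminescence read, with AUC and Z-AUC computed.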
# [6] = BET inhibitor-based combinations targeting novel dependencies in MECOM-rearranged (r) AML: AML-194 cell line (AID 2202237; also: nearly all actives have a fitted effect of over 40% in size; also: potency is read from the fitted curve at half-maximal effect)
# How it was run: (§2)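 Each compound was tested at eleven concentrations on cells seeded at 500/well. After two days' incubation, ATP-based luminescence reported viability; responses relative to DMSO and blank wells yielded AUC and cell-line-centred Z-AUC.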
# [7] = BET inhibitor-based combinations targeting novel dependencies in MECOM-rearranged (r) AML: MV-4-11 cell line (AID 2202233); also: potency is read from the fitted curve at half-maximal effect; nearly all actives have a fitted effect of over 45% in size
# How it was run: as §1
# [8] = BET inhibitor-based combinations targeting novel dependencies in MECOM-rearranged (r) AML: HNT-34 cell line (AID 2202234); also: potency is read from the fitted curve at half-maximal effect; nearly all actives have a fitted effect of over 35% in size
# How it was run: as §1
# [9] = BET inhibitor-based combinations targeting novel dependencies in MECOM-rearranged (r) AML: SET-2 cell line (AID 2202231); conditions: SET-2 AML cells viability, CellTiter-Glo luminescence, 48 h; viability: hits give low values, concentration not given here; also: potency is read from the fitted curve at half-maximal effect; nearly all actives have a fitted effect of over 35% in size
# How it was run: as §2
# [10] = BET inhibitor-based combinations targeting novel dependencies in MECOM-rearranged (r) AML: OCI-AML3 cell line (AID 2202232); conditions: Potency: OCI-AML3 viability; also: potency is read from the fitted curve at half-maximal effect; nearly all actives have a fitted effect of over 35% in size
# How it was run: as §2
# [11] = BET inhibitor-based combinations targeting novel dependencies in MECOM-rearranged (r) AML: AML-191 cell line (AID 2202236; also: potency is read from the fitted curve at half-maximal effect; nearly all actives have a fitted effect of over 35% in size)
# How it was run: as §2
smiles,measurement,setting,value
O=C1Cc2cc(S(=O)(=O)N3CCN(c4ccc(O)cc4)CC3)ccc2N1,Potency,[1],inactive
same,Potency,[2],11.3 µM (active)
OCc1ccc(-c2ccc3nnc(-c4ccccn4)n3n2)cc1,Potency,[3],inactive
CCOc1ccc(NC(=O)CN2CCN(c3ccc(Cl)cc3)CC2)cc1,Potency,[3],inactive
[2H]C([2H])(Nc1nc(-c2ccccc2C([2H])(C([2H])([2H])[2H])C([2H])([2H])[2H])ncc1C)c1ccc(-n2ccnn2)cc1,Potency,[1],inactive
same,Potency,[4],inactive
same,Potency,[5],inactive
same,Potency,[6],inactive
Cc1cccc(-c2[nH]ncc2-c2ccc(F)c(-c3cnn(CCO)c3)c2)n1,Potency,[1],inactive
same,Potency,[4],inactive
same,Potency,[5],inactive
same,Potency,[6],inactive
CCOc1ccc(NC(=O)C(=O)NCCc2ccccc2)cc1,Potency,[3],inactive
COc1cc2ncnc(Nc3ccc(O)c(Br)c3)c2cc1OC,Potency,[1],inactive
same,Potency,[4],inactive
same,Potency,[7],1.48 µM (active)
same,Potency,[8],5.25 µM (active)
CCOc1ccc(NC(=O)Nc2cc3c(cc2N2CCCCC2)n(C)c(=O)n3C)cc1,Potency,[3],inactive
Cn1ncc2c(C(=O)NCC(F)(F)F)cc(-c3ccccc3F)nc21,Potency,[3],inactive
CC(=O)N1CCN(c2ccc(N)cc2)CC1,Potency,[1],inactive
same,Potency,[2],25.2 µM (active)
O=C(O)c1ccc(Cn2c(SCc3ccc(F)cc3)nc3ccncc32)cc1,Potency,[3],inactive
Nc1ccccc1S(=O)(=O)Nc1cccc2cccnc12,Potency,[1],inactive
same,Potency,[2],inactive
CCc1ccccc1NC(=O)c1ccc(F)c(S(=O)(=O)N2CCN(c3cccc(Cl)c3)CC2)c1,Potency,[3],inactive
Cc1ccc([S+](=O)([O-])c2nnn3c2nc(N2CCC(F)CC2)c2ccccc23)cc1,Potency,[3],inactive
CC(/C=C/C(=O)NO)=C\[C@@H](C)C(=O)c1ccc(N(C)C)cc1,Potency,[1],inactive
same,Potency,[9],0.372 µM (active)
same,Potency,[10],0.662 µM (active)
same,Potency,[7],0.417 µM (active)
same,Potency,[8],0.934 µM (active)
same,Potency,[5],1.05 µM (active)
same,Potency,[11],1.18 µM (active)
same,Potency,[6],1.18 µM (active)
